Rows were chosen to be rich in hits. Some 2.5% of all compounds tested hit in one or more screens of this group.
aSyn rescue: qHTS of alpha-syn Inhibitors | Yeast expressing alpha-synuclein, growth rescue, BacTiter-Glo, 24 h | Potency, µM (series often up to 46.1 µM), usual class: activators | 370,000 tested, 0.14% active | AID 652106, 2013; also: nearly all actives have a fitted effect of over 65% in size
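Galactose-induced alpha-syn yeast (OD600=0.02, raffinose-pregrown) + pinned cpd, 24 hr, 30 deg C; growth by BacTiter-Glo luminescence. Growth restoration scores as activation.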
Akt phos inh: HTS Assay for Inhibitors of Akt Phophorylation: Primary Screen. Neuro2A IGF-stimulated pAkt S473 HTRF, 20 min; stronger effect = lower value. activity change, % for hits at 50 µM. 360,000 tested, 0.32% active; in the data active = activity change below about -80%; inconclusive = mostly about -51% to -80%
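Neuro2A cells (4,500/well, DMEM with 0.5% FBS) were treated with compound at a single 50 µM final concentration, stimulated with 6 nM IGF for 20 min at 37 °C, and lysed. Phospho-Akt Ser473 was read by HTRF as 665/615 ratio ×10^4.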
Mito fusion act: qHTS Assay for Small Molecule Inhibitors of Mitochondrial Division or Activators of Mitochondrial Fusion | S. cerevisiae fusion-defective mutant growth rescue, CellTiterGlo 48 h | Potency, µM (series often up to 46.1 µM), hits mostly activators | 320,000 tested, 0.23% active | AID 485298, 2010; also: nearly all actives have a fitted effect of over 45% in size
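Read-out: ATP-based luminescence (CellTiterGlo, 10 min ambient) reporting growth of fusion-defective ts yeast after 48 hours at 37C on glycerol/ethanol YPEG medium in the presence of compound.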
Anesthetic bind: qHTS Assay for Identification of Novel General Anesthetics; Ferritin light chain (Equus caballus), P02791; apoferritin/1-aminoanthracene competitive binding, fluorescence; Potency, µM (titrated, usually from 77.5 µM), hits mostly inhibitors; 350,000 tested, 0.074% active; AID 485281, 2010; also: nearly all actives have a fitted effect of over 20% in size
Target sequence (P02791 2-175 limits assumed): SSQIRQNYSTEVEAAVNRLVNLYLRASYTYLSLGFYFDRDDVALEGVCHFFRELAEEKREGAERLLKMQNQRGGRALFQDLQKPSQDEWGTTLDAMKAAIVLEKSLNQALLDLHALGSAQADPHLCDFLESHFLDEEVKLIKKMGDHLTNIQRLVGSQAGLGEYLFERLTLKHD
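In PBS, apoferritin at 10 uM is loaded with 1-AMA from a 50% saturated solution. After 10 min of compound exposure at ambient temperature, reduced 535 nm fluorescence indicates probe displacement.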
TDP-43 yeast inh: qHTS of TDP-43 Inhibitors; Potency, µM (titrated, usually from 46.1 µM), most hits filed as activators; TDP-43 expressing yeast growth rescue, BacTiter-Glo, 24 h; 410,000 tested, 1.8% active; also: nearly all actives have a fitted effect of over 50% in size
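Galactose-induced TDP-43 yeast, OD600=0.02, compound pinned; 24 hr, 30 deg C; BacTiter-Glo luminescence for growth. Inhibitors of TDP-43 toxicity read as activators.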
CCT modulator: High-Throughput Screening for Modulators of Cytosolic Chaperonin Activity | activity change, % (concentration not given with the values), hits read low | purified chaperonin ATPase assay, HTRF ADP detection, 30 min | 360,000 tested, 0.3% active; in the data active = activity change below about -30%
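Enzyme 40 or 20 nM (batch-dependent) in Tris pH 7.4/KCl/MgCl2/DTT; cpd 76 uM single point; ATP 10 uM; 30 min 37 °C; Transcreener ADP HTRF detection, 30 min RT; ratio 665/615.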
Of the large screens only hits and unclear results are named; the others gave an inactive call. Unless noted, calls follow the shape of the dose curve; as a rule, active = well fitted curve in the direction sought with a large enough effect; inconclusive = small, poorly fitted or top-dose-only effect, or another doubt; inactive = no such curve, though single readings can be large; an effect the other way counts as inactive or inconclusive.

Nc1ncnc2c1nc(Cl)n2[C@@H]1O[C@H](CO)[C@@H](O)[C@@H]1O	none (no result: Akt phos inh, Mito fusion act, Anesthetic bind, TDP-43 yeast inh, CCT modulator)
COc1ccc(-c2csc(Nc3cccc(C)n3)n2)cc1	TDP-43 yeast inh 18µM
Cc1ccc(S(=O)(=O)N2CCN(S(=O)(=O)c3ccc4c(c3)OCCCO4)CC2)cc1	none (no result: Akt phos inh, Mito fusion act, Anesthetic bind, TDP-43 yeast inh, CCT modulator)
CC(C)(C)Nc1nc(C#N)nc(Nc2ccccc2)n1	none (no result: aSyn rescue, Akt phos inh, Mito fusion act, TDP-43 yeast inh, CCT modulator)
CCn1ncc(Br)c1C(=O)Nc1sc2c(c1C(N)=O)CCC2	Mito fusion act 20µM
COc1ccc([C@H]2CC(=O)C=C(c3cccc(Cl)c3O)C2)cc1OC	Mito fusion act inconclusive, TDP-43 yeast inh 18µM (no result: Anesthetic bind)
CCOc1ccc(-c2noc(CCC(=O)O)n2)cc1	TDP-43 yeast inh 32µM
S=C(Nc1ccc(Cl)cc1Cl)Nc1ccccc1Oc1ccccc1	none
Nc1nc(N)nc(-c2ccc(Cl)c(Cl)c2)n1	TDP-43 yeast inh 22.4µM (no result: Anesthetic bind)
CO[C@H]1COC(=O)[C@H](C)COC(=O)[C@H](C)NC(=O)C/C=C\[C@H]1C	none (no result: aSyn rescue, Akt phos inh, Mito fusion act, TDP-43 yeast inh, CCT modulator)
NS(=O)(=O)c1ccc(NC(=O)c2ccc(CSc3ccccc3)o2)cc1	none
CCOC(=O)c1c(-c2ccc(-c3ccccc3)cc2)csc1NC(=O)CCN1CCOCC1	Mito fusion act 10µM, TDP-43 yeast inh 14.1µM
CCC1(C)CC(=O)N(c2ccc(F)c(Cl)c2)C(=O)C1	none
Cc1ccc(C)c(CNS(=O)(=O)c2ccc3c(c2)C(C)(C)C(=O)N3C)c1	Anesthetic bind inconclusive, TDP-43 yeast inh inconclusive, CCT modulator -34
O=C1C2C3C=CC(CC3)C2C(=O)N1c1ccc(F)cc1 (centres undefined)	Anesthetic bind inconclusive
Cc1ccc(SCC(c2ccccc2)N2CCN(C)CCC2=O)cc1 (centres undefined)	none (no result: aSyn rescue, Akt phos inh, Mito fusion act, TDP-43 yeast inh, CCT modulator)
Cc1ccc(S(=O)(=O)N2CCN(c3nc(-n4ccnc4)nc4ccccc34)CC2)cc1	aSyn rescue 2µM (no result: Akt phos inh, Mito fusion act, Anesthetic bind, TDP-43 yeast inh, CCT modulator)
CC(=O)c1cccc(Nc2cc(C)nc3nc(-c4ccccc4C)nn23)c1	TDP-43 yeast inh 11µM (no result: aSyn rescue, Akt phos inh, Mito fusion act, CCT modulator)
O=C(O)c1ccc(C=C(c2nc3ccccc3s2)c2nc3ccccc3s2)cc1	none
Cc1cc(Nc2ccc(C)c(Cl)c2)n2nc(Cc3ccccc3)nc2n1	Anesthetic bind inconclusive, TDP-43 yeast inh 22µM (no result: aSyn rescue, Akt phos inh, Mito fusion act, CCT modulator)
CCOc1ccc(Nc2nc3ccccc3n3c(CC)nnc23)cc1	TDP-43 yeast inh 25µM (no result: aSyn rescue, Akt phos inh, Mito fusion act, CCT modulator)
CCOc1ccc(OCCCC(=O)O)cc1	TDP-43 yeast inh 13µM
O=C1C=C(c2ccc(C(=O)O)c(Cl)c2)C[C@@H](c2ccc3c(c2)OCO3)C1	none (no result: Mito fusion act, Anesthetic bind)
CCCCN(CC)C(=O)CSc1c2c(nc3ccc(Cl)cc13)CCCC2	Anesthetic bind inconclusive, TDP-43 yeast inh 22µM (no result: aSyn rescue, Akt phos inh, Mito fusion act, CCT modulator)
O=C(CSc1ccc([N+](=O)[O-])cn1)Nc1cc(C(F)(F)F)ccc1N1CCOCC1	Anesthetic bind inconclusive, TDP-43 yeast inh 20µM
CCCOc1ccc(F)cc1-c1cc(C(=O)Nc2ccc(OC)cc2OC)[nH]n1	TDP-43 yeast inh inconclusive (no result: Mito fusion act, Anesthetic bind)
O=C(Cc1ccccc1Cl)Nc1ccc(S(=O)(=O)Nc2nccs2)cc1	none
COc1ccc(CNc2nc(-c3ccccc3OC)nc3ccccc23)c(OC)c1	none (no result: aSyn rescue, Akt phos inh, Mito fusion act, TDP-43 yeast inh, CCT modulator)
Cc1ccc(CNc2nc3cc(-c4ccccc4C)sc3c(=O)n2C)c(C)c1	aSyn rescue inconclusive (no result: Akt phos inh, Mito fusion act, Anesthetic bind)
Cc1ccc(CN(CC(O)COc2cccc3[nH]cc(C)c23)C(C)(C)C)cc1 (centres undefined)	Mito fusion act 5.6µM
Nc1nnc(-c2ccc(Cl)cc2Cl)s1	TDP-43 yeast inh 11µM
Nc1nnc(-c2ccccc2F)s1	none

High-throughput results as filed in PubChem.
